# Test system: HFF
# Assay: cell viability relative to DMSO control; higher = less cytotoxic
# Conditions: 1 µM; 72 h
# Protocol: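 Single-dose cytotoxicity screen of the MMV Pandemic Response Box at 1 uM on human foreskin fibroblasts (HFF), 72 h at 37 C. Viability measured by MTT (OD 550 nm) and normalised to the DMSO control (% survival).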
row,Structure (SMILES),cell viability [%]
1,CC(C)CCN1C(=O)C(C2=NS(=O)(=O)c3cc(NS(C)(=O)=O)ccc3N2)=C(O)[C@@H]2[C@H]3CC[C@H](C3)[C@@H]21,67.8
2,Nc1nc(=O)c(Br)c(-c2ccccc2)[nH]1,64.9
3,CCc1cc(O)c(Oc2ccc(C(N)=O)cc2F)cc1F,67.9
4,Cc1cc(-c2ccccc2)c(C(=O)C(=O)Nc2ccc(N3CCN(c4ncc(F)cn4)CC3)cc2)n1C,76.8
5,CCCCCCCCCN1C[C@@H](O)[C@H](O)[C@@H](O)[C@@H]1CO,84.2
6,Oc1c(C(Nc2nc3ccccc3s2)c2ccc(OC(F)F)cc2)ccc2cccnc12 (configuration not stated),57.5
7,O=C(c1ccc(F)cc1)N1CCN2C(=O)c3ccccc3C12c1ccccc1 (configuration not stated),63.3
8,O=C(NNC(=S)Nc1ccc(Cl)cc1)c1ccncc1,64.2
9,Cc1ccc(NC(=O)c2ccc(CN3CCN(C)CC3)cc2)cc1Nc1nccc(-c2cccnc2)n1,50.1
10,O=C(CP(=O)(O)O)NCCc1cccc(Oc2ccccc2)c1,65.7
11,NNC(=O)c1ccncc1,62.8
12,Nc1nnnn1CCOc1c2[nH]c3ccc(Cl)cc3c2cc2c1[nH]c1ccc(Cl)cc12,65.4
13,O=C(Cc1ccccc1F)Nc1nc2ccccc2[nH]1,69.7
14,COc1ccc(SCC(=O)N2c3ccccc3Sc3ccccc32)cc1,69.2
15,COc1cc(NS(=O)(=O)c2ccc(C)cc2)c2ncccc2c1,72.5
16,NC(=O)c1cnc2ccc(S(=O)(=O)c3ccccc3)cc2c1Nc1ccc(O)cc1,59.5
17,O=C(O)c1ccc(-n2nc(-c3ccccc3O)nc2-c2ccccc2O)cc1,76.7
18,O=c1cc(Nc2ccc3ccccc3c2)[nH]c(=O)[nH]1,65.6
19,COc1ccc(NS(=O)(=O)c2ccc(Cl)s2)cn1,72.2

row,Structure (SMILES),cell viability [%]
1,CC(C)(C)c1cc(C(=O)/C(C#N)=N/Nc2cccc(Cl)c2)no1,53
2,O=C(O)[C@H]1C2CCC(CC2)[C@@H]1Nc1nc(-c2c[nH]c3ncc(F)cc23)ncc1F,67
3,CCCCc1ccc(-c2cc(C(=O)O)cc(-c3ccc(Cl)cc3)n2)cc1,68.9
4,CCCCCc1ccc(C(=O)NCCn2cc(CCCCCc3c[nH]c(N)n3)nn2)cc1,66.1
5,OCCC#Cc1nc(-c2ccc(F)cc2)c(-c2ccncc2)n1CCCc1ccccc1,81.7
6,Cc1cc(NS(=O)(=O)c2ccc(-c3ccc(F)cc3F)cc2)no1,69.4
7,O=C(c1cc(O)nc2ccccc12)N1CCN(c2ccccc2)CC1,67
8,FC(F)(F)Oc1ccc(Nc2ccc3cccc(Cl)c3n2)cc1,56.3
9,Cc1[nH]c2ccccc2c1CC(=O)N[C@@H](Cc1ccccc1)C(=O)N(C)c1ccccc1,69.6
10,Cc1ccn2c(C(=O)NCc3ccccc3)c(C)nc2c1,66.8
11,NC(=O)c1ccccc1NC(=O)c1ccc(C(=O)Nc2ccccc2C(N)=O)cc1,63.5
12,c1ccc(-c2nnc3c4ccccc4c(N4CCNCC4)nn23)cc1,73.2
13,O=C1CCC(N2C(=O)c3ccccc3C2=O)C(=O)N1 (configuration not stated),59
14,CN(C)CCNC(=O)c1cccc2cccnc12,61.2
15,N#CCN1C(=O)COc2cc(F)c(N3C(=O)c4ccccc4C3=O)cc21,63.5
16,CC(C)n1cnc2c(NCc3ccccc3)nc(NCc3ccccc3)nc21,65.3
17,N[C@H]1CCC[C@H]1C(=O)O,70.6
18,O=C(O)c1sccc1S(=O)(=O)n1ccc2cc(Br)ccc21,65.1
